Assay results from PMC7819943, “Rice protein-binding microarrays: a tool to detect cis-acting elements near promoter regions in rice”.
Over roughly 39,000 sequences, “fluorescence intensity (a.u.)” has its median near 4,300; the highest 2% begin near 39,000. This excerpt belongs to a sample that is enriched for the highest values.

Biological target: T1, OsSMF1 (Oryza sativa, UniProt Q6ZLB0 1-436)
T1 sequence: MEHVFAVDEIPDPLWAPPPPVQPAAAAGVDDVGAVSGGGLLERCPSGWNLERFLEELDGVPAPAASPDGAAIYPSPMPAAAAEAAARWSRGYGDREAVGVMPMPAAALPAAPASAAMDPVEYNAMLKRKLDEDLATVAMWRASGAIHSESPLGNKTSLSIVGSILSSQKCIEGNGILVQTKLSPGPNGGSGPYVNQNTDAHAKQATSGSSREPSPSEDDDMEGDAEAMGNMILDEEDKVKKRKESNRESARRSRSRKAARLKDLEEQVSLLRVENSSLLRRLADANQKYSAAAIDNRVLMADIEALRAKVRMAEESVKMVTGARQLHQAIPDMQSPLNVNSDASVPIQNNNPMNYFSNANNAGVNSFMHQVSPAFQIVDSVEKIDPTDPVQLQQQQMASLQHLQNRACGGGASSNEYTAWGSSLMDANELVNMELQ
Experiment: protein-binding microarray (RPBM); PBS, 2% BSA, 51.3 ng/ul salmon testes DNA, 50 uM zinc acetate, 200 nM TF, 25 C, 1 h; high values mean tight binding
Details: protein: recombinant; tags: N-terminal polyhistidine and DsRed monomer fusion (pET32a); chain copies: 2; label: CyDye5-dUTP incorporated in the synthesized complementary strand; 3' TTTTT single-stranded linker to array surface; dsDNA, one strand shown
Summary of the method: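 The binding signal is fluorescence intensity per feature, in arbitrary units, read on an Axon 4000B scanner. Polyhistidine- and DsRed-tagged transcription factors (N-terminal fusions) from E. coli BL21-CodonPlus were purified on Ni–NTA and applied at 200 nM for 1 h at 25 °C to a double-stranded, BSA-blocked custom Agilent array in buffer with 50 µM zinc acetate.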

Sequence	binding signal
CCATCTGCGGCGTACTTGCCACTTTTCTTCGATCGGCACCCGGAGTCACCTAGTGCAG	3550 fluorescence intensity (a.u.)
TTACAGGATTATATATCATGTTTATCTATTCGTCTTACTACGGAGTCACCTAGTGCAG	39500 fluorescence intensity (a.u.)
GGCTAGCGTACAGGTTAAAACGTGTCGGAATCGTCAGCGCCGGAGTCACCTAGTGCAG	4110 fluorescence intensity (a.u.)
AATAAGTGCAGTTGTGGGAATCCGTGTTGAACGTTTGACCCGGAGTCACCTAGTGCAG	14300 fluorescence intensity (a.u.)
ATATATTGACAAGGCAATGACATAGATAGCTAGACATATCCGGAGTCACCTAGTGCAG	3190 fluorescence intensity (a.u.)
CCACGGGCTACAAAGCACGCGCGTCACTCGCTCTCGCGGCCGGAGTCACCTAGTGCAG	4390 fluorescence intensity (a.u.)
ACCACATCCACTGCCGCGCCACGCCTCTCGGCCGCCACACCGGAGTCACCTAGTGCAG	3770 fluorescence intensity (a.u.)
CATATTCTGATATTCCCATCCACGTCAGCATTTCCCCACCCGGAGTCACCTAGTGCAG	41000 fluorescence intensity (a.u.)
TGAACCGGCCGGTTTTCATGTGAACCGTGAACCGTAATAACGGAGTCACCTAGTGCAG	3240 fluorescence intensity (a.u.)
CAATCATCAGCCACGTCCGCCGCCGCTTCAGCTGGATCGGCGGAGTCACCTAGTGCAG	4290 fluorescence intensity (a.u.)
TTTCTGCGCTACGTGCTCGCCATGTCGTCCTCGTCACAAACGGAGTCACCTAGTGCAG	5120 fluorescence intensity (a.u.)
GCCGCCGCCGCCGCCGCCGCCGCTGTGTGTACGACTACGACGGAGTCACCTAGTGCAG	3250 fluorescence intensity (a.u.)
TGCCACGTCAGCGAAAACCACCATCTAAACCACCGCCATGCGGAGTCACCTAGTGCAG	7960 fluorescence intensity (a.u.)
CCTGAGGAGGGAAGGGTCGATGTGGAGGAGCGGCGGCGACCGGAGTCACCTAGTGCAG	3500 fluorescence intensity (a.u.)
AAATTCCACGTGCCACATATTTCGTTCATTTGAGTTTATTCGGAGTCACCTAGTGCAG	8820 fluorescence intensity (a.u.)
ACAATTTTAATGAAATCGTACATTATACTATATATGTTTTCGGAGTCACCTAGTGCAG	3150 fluorescence intensity (a.u.)
GTTAATGGTGACTTTATTTTCGTCTGTTACAAAACGGAAGCGGAGTCACCTAGTGCAG	3250 fluorescence intensity (a.u.)
ATAATCTTCAGAGATCTCCTTGCCTGAAGTGTCTTATGTTCGGAGTCACCTAGTGCAG	42500 fluorescence intensity (a.u.)
CCCCAATCCTCGCATGCCAACTCACCTGTGTTGCTTTTGCCGGAGTCACCTAGTGCAG	7550 fluorescence intensity (a.u.)
CCGTTACATTGTTCCAATTTTAATTAAACTTCCAATTTTACGGAGTCACCTAGTGCAG	30600 fluorescence intensity (a.u.)
GCGGCTCGCCGTCATATGCGACGTGGCATGCACGACGCCGCGGAGTCACCTAGTGCAG	14300 fluorescence intensity (a.u.)
AAGTCAGGGTGTCCACGTCATCACCCTCCCTCTTTCTCCTCGGAGTCACCTAGTGCAG	55700 fluorescence intensity (a.u.)

Sequence	binding signal
TTGAATTGCCATTACAAGCAGAAACTGGGTAGCCCAGCAGCGGAGTCACCTAGTGCAG	14600 fluorescence intensity (a.u.)
CCTTTTCAATGTTCTTGTCATCACTGCTCGTGTCACCCGTCGGAGTCACCTAGTGCAG	5650 fluorescence intensity (a.u.)
CTCCATCTCGCAGTCGCAGTGCCAGCTAAGGCCTTGTACACGGAGTCACCTAGTGCAG	3240 fluorescence intensity (a.u.)
ATTTCTAATGCCACGTTAACGCCACGTGGAAAGAAGACCGCGGAGTCACCTAGTGCAG	17900 fluorescence intensity (a.u.)
TCACTGCGTGCATGTATGTACGTGGATTGTCCAATTACAACGGAGTCACCTAGTGCAG	3300 fluorescence intensity (a.u.)
AACCAACCAACCACGTCGATCGCTCGCAGTCGCCGCCGCGCGGAGTCACCTAGTGCAG	3840 fluorescence intensity (a.u.)
TTGATGGAGATGGGAGTTGGTGCGGATGTCCTTGTCGCCCCGGAGTCACCTAGTGCAG	3200 fluorescence intensity (a.u.)
GATGGGCTTGTGCTGACATCATCTATACGTGCTTTGCTCCCGGAGTCACCTAGTGCAG	14500 fluorescence intensity (a.u.)
TATGTGGACCATAGTGGCCTTCGGCAATATGGATTAGTAGCGGAGTCACCTAGTGCAG	47700 fluorescence intensity (a.u.)
ATAATTTGGTGTTACAGTAAACATTTGCTAATAATGGATTCGGAGTCACCTAGTGCAG	49500 fluorescence intensity (a.u.)
ATTTTGACTGATGTGACGTTTGCGTGGCTGGTTTGATTAGCGGAGTCACCTAGTGCAG	4770 fluorescence intensity (a.u.)
TACGTTGAATATTACCCTCTTGATGACTTGACTAATTTTACGGAGTCACCTAGTGCAG	3880 fluorescence intensity (a.u.)
TACTCTGCCAATCTAAATTAATGATGTATGATATGGTCTCCGGAGTCACCTAGTGCAG	4340 fluorescence intensity (a.u.)
CAGAAGCGTCTACATACAATAGGATTGGGGCCTGCAAATCCGGAGTCACCTAGTGCAG	55500 fluorescence intensity (a.u.)
TAGCCGTTAGTGCCACGTGGCGCCTTCCCATTCGACCGCCCGGAGTCACCTAGTGCAG	40600 fluorescence intensity (a.u.)
AATATCATCCGTGTCACTACCTAGCTCCTGCATGCTCTGCCGGAGTCACCTAGTGCAG	4560 fluorescence intensity (a.u.)
ACCGGGTCGCGCGCGTCGTTGAAACGTCACACCTAGCTAACGGAGTCACCTAGTGCAG	4280 fluorescence intensity (a.u.)
CCTTTCCCTCTCCACTCTCCACCATCCTCTGCAGCTGACTCGGAGTCACCTAGTGCAG	3330 fluorescence intensity (a.u.)
TATGTTCATTTCCTTATTTGCCTCTCGTCATGTCTCTTGACGGAGTCACCTAGTGCAG	3420 fluorescence intensity (a.u.)
ATTGACATGGAGTCATGGACACTCTCCCTGCCTCCTCCCTCGGAGTCACCTAGTGCAG	3370 fluorescence intensity (a.u.)
GTGGGCCATCTGACAGTGCATACAGGAACTTTCCCCTTCTCGGAGTCACCTAGTGCAG	4930 fluorescence intensity (a.u.)
